# Assay results reported in PMC7862700, “An all-to-all approach to the identification of sequence-specific readers for epigenetic DNA modifications on cytosine”.
# Experiments:
# Assay in all cases: DAPPL (digital affinity profiling via proximity ligation, sequencing); 10 mM Tris-HCl pH 7.5, 50 mM NaCl, 1 mM DTT, 4% glycerol, room temperature, 30 min; GST-TFs on glutathione beads, 16-mer random dsDNA library, 0.1% formaldehyde crosslink after washing; high values mean tight binding
# Details in all cases: protein: recombinant; tags: N-terminal GST; dsDNA, one strand shown
# [1] = target: T1, FLI1 (Homo sapiens, UniProt Q01543 1-452)
# T1 sequence: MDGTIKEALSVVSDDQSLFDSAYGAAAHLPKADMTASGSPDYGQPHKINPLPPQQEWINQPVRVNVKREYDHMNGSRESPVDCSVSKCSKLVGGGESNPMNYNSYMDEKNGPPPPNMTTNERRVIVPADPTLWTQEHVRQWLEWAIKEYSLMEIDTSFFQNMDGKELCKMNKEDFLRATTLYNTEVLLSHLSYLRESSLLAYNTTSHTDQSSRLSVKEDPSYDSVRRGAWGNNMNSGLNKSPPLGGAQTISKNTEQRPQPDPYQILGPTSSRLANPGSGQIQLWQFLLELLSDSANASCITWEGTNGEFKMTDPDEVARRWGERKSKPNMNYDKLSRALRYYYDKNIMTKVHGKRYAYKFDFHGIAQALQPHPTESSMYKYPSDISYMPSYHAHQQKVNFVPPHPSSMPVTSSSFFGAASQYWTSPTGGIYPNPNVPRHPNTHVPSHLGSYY
# In short: (§1)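 The binding signal reported is, for every hexamer, its read frequency for a factor over its read frequency for the tag-only sample. Reads came from pools of yeast-expressed, GST-fused human transcription factors on glutathione beads, barcoded with DNA and mixed with that sample, which were incubated with 200 nmole of a random double-stranded 16-mer DNA library in Tris/NaCl/DTT/glycerol buffer at room temperature for 30 min. After washing, the pools were crosslinked with 0.1% formaldehyde, proximity-ligated with BsaI/T4 ligase for 1 h at 37 °C, PCR-amplified and sequenced on an Illumina NextSeq500.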
# [2] = target: T2, ELK1 (Homo sapiens, UniProt P19419 1-428)
# T2 sequence: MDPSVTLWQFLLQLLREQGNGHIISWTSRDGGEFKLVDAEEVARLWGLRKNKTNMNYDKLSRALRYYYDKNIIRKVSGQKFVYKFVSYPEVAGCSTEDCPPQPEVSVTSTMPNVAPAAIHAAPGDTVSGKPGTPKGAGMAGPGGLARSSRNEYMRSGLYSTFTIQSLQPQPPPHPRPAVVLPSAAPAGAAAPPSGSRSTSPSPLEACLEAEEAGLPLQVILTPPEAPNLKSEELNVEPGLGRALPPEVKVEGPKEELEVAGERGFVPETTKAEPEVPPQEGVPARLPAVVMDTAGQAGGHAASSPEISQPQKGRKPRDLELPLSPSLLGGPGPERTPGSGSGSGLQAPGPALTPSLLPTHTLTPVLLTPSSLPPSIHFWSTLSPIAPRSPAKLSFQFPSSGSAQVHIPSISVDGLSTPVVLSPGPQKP
# In short: as §1
# [3] = target: T3, GABPA (Homo sapiens, UniProt Q06546 1-454)
# T3 sequence: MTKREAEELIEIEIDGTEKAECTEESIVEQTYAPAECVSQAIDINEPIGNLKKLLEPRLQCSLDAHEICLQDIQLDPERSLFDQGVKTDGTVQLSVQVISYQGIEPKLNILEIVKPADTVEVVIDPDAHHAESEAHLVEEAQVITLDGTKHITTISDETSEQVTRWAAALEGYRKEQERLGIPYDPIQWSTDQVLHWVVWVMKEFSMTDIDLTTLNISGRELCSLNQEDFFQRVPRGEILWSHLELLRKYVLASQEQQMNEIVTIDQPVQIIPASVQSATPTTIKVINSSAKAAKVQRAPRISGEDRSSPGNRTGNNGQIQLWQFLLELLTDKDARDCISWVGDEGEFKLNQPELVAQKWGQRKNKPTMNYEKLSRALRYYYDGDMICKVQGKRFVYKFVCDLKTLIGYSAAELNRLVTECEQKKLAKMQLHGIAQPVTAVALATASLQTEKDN
# In short: as §1
# [4] = target: T4, ERG (Homo sapiens, UniProt P11308 1-479)
# T4 sequence: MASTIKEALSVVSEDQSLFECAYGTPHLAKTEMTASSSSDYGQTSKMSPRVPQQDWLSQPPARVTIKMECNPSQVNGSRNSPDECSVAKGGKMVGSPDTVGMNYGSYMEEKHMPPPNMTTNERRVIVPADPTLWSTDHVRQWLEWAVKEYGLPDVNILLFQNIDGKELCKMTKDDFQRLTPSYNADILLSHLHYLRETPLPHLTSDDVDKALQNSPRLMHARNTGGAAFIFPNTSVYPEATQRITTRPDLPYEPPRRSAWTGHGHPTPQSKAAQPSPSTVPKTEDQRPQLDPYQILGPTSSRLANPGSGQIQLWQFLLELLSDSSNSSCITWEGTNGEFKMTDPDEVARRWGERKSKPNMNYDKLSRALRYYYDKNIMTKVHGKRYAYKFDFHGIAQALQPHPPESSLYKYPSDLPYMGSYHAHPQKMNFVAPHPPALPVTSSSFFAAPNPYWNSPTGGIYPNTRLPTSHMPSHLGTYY
# In short: as §1
# [5] = target: ELF1 (Homo sapiens, UniProt P32519 1-619)
# Sequence of ELF1 (P32519 whole entry): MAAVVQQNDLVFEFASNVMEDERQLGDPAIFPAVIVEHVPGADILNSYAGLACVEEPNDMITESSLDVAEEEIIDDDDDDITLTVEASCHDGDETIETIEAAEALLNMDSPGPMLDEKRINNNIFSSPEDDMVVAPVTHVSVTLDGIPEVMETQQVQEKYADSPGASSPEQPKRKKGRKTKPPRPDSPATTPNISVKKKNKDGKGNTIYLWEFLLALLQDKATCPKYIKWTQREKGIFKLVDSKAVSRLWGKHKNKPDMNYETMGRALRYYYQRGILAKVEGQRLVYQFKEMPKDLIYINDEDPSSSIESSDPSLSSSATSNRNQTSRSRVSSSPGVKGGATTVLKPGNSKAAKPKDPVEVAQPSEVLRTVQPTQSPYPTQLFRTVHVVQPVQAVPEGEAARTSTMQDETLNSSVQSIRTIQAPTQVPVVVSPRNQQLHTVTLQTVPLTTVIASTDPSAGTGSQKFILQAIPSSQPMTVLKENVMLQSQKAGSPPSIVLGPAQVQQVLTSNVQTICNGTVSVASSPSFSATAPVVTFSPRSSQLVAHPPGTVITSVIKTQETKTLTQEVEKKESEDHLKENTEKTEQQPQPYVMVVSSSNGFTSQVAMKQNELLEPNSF
# In short: as §1
# [6] = target: T5, EHF (Homo sapiens, UniProt Q9NZC4 1-300)
# T5 sequence: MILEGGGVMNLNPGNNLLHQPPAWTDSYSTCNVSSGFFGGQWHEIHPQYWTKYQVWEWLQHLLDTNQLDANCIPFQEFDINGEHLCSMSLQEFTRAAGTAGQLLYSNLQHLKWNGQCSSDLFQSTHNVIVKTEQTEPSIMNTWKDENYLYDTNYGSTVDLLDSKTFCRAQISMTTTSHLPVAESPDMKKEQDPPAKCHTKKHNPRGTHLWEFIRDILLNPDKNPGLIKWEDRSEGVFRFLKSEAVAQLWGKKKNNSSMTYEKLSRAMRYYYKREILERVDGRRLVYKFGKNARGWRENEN
# In short: as §1
# [7] = target: SPI1 (Homo sapiens, UniProt P17947 1-270)
# In short: as §1
# [8] = target: SPIB (Homo sapiens, UniProt Q01892 1-262)
# Sequence of SPIB (Q01892 whole entry): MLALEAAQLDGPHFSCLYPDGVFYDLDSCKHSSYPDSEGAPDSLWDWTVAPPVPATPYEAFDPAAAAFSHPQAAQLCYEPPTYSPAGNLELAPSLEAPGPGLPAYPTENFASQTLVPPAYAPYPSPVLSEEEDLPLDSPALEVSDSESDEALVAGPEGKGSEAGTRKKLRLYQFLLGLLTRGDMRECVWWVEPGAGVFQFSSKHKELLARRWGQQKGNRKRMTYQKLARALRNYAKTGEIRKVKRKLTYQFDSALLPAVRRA
# In short: as §1
# [9] = target: T6, ELK3 (Homo sapiens, UniProt P41970 1-407)
# T6 sequence: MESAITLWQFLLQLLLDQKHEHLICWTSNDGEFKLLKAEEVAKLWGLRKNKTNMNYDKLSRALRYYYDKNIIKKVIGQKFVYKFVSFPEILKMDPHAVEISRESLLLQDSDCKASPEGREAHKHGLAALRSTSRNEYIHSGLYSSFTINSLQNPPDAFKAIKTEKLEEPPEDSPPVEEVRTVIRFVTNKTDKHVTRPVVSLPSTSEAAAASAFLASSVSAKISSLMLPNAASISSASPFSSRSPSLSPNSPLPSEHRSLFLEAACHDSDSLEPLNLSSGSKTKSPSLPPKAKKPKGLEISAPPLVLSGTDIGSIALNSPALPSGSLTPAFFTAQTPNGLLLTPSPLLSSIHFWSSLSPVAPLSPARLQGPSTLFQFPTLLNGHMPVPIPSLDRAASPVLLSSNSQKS
# In short: as §1
Sequence,binding signal [1],binding signal [2],binding signal [3],binding signal [4],binding signal [5],binding signal [6],binding signal [7],binding signal [8],binding signal [9]
AAAAAT,"1.28 fold enrichment (6-mer frequency, TF over GST control)","1.24 fold enrichment (6-mer frequency, TF over GST control)","1.31 fold enrichment (6-mer frequency, TF over GST control)","1.26 fold enrichment (6-mer frequency, TF over GST control)","1.31 fold enrichment (6-mer frequency, TF over GST control)","1.37 fold enrichment (6-mer frequency, TF over GST control)","1.29 fold enrichment (6-mer frequency, TF over GST control)","1.43 fold enrichment (6-mer frequency, TF over GST control)","1.39 fold enrichment (6-mer frequency, TF over GST control)"
GGACCT,"1.42 fold enrichment (6-mer frequency, TF over GST control)","1.37 fold enrichment (6-mer frequency, TF over GST control)","1.41 fold enrichment (6-mer frequency, TF over GST control)","1.33 fold enrichment (6-mer frequency, TF over GST control)","1.35 fold enrichment (6-mer frequency, TF over GST control)","1.35 fold enrichment (6-mer frequency, TF over GST control)","1.28 fold enrichment (6-mer frequency, TF over GST control)","1.33 fold enrichment (6-mer frequency, TF over GST control)","1.37 fold enrichment (6-mer frequency, TF over GST control)"
GATGAT,"1.34 fold enrichment (6-mer frequency, TF over GST control)","1.37 fold enrichment (6-mer frequency, TF over GST control)","1.35 fold enrichment (6-mer frequency, TF over GST control)","1.33 fold enrichment (6-mer frequency, TF over GST control)","1.32 fold enrichment (6-mer frequency, TF over GST control)","1.44 fold enrichment (6-mer frequency, TF over GST control)","1.28 fold enrichment (6-mer frequency, TF over GST control)","1.33 fold enrichment (6-mer frequency, TF over GST control)","1.34 fold enrichment (6-mer frequency, TF over GST control)"
TTTCGG,"1.08 fold enrichment (6-mer frequency, TF over GST control)","1.14 fold enrichment (6-mer frequency, TF over GST control)","1.14 fold enrichment (6-mer frequency, TF over GST control)","1.26 fold enrichment (6-mer frequency, TF over GST control)","1.22 fold enrichment (6-mer frequency, TF over GST control)","1.18 fold enrichment (6-mer frequency, TF over GST control)","1.36 fold enrichment (6-mer frequency, TF over GST control)","1.14 fold enrichment (6-mer frequency, TF over GST control)","1.22 fold enrichment (6-mer frequency, TF over GST control)"
ATATAA,"1.15 fold enrichment (6-mer frequency, TF over GST control)","1.22 fold enrichment (6-mer frequency, TF over GST control)","1.2 fold enrichment (6-mer frequency, TF over GST control)","1.15 fold enrichment (6-mer frequency, TF over GST control)","1.24 fold enrichment (6-mer frequency, TF over GST control)","1.21 fold enrichment (6-mer frequency, TF over GST control)","1.1 fold enrichment (6-mer frequency, TF over GST control)","1.22 fold enrichment (6-mer frequency, TF over GST control)","1.25 fold enrichment (6-mer frequency, TF over GST control)"
GATTAT,"1.04 fold enrichment (6-mer frequency, TF over GST control)","1.1 fold enrichment (6-mer frequency, TF over GST control)","1.1 fold enrichment (6-mer frequency, TF over GST control)","1.06 fold enrichment (6-mer frequency, TF over GST control)","1.02 fold enrichment (6-mer frequency, TF over GST control)","1.09 fold enrichment (6-mer frequency, TF over GST control)","1.03 fold enrichment (6-mer frequency, TF over GST control)","1.11 fold enrichment (6-mer frequency, TF over GST control)","1.07 fold enrichment (6-mer frequency, TF over GST control)"
CTTCTT,"1.44 fold enrichment (6-mer frequency, TF over GST control)","1.58 fold enrichment (6-mer frequency, TF over GST control)","1.5 fold enrichment (6-mer frequency, TF over GST control)","1.63 fold enrichment (6-mer frequency, TF over GST control)","1.65 fold enrichment (6-mer frequency, TF over GST control)","1.53 fold enrichment (6-mer frequency, TF over GST control)","1.61 fold enrichment (6-mer frequency, TF over GST control)","1.44 fold enrichment (6-mer frequency, TF over GST control)","1.61 fold enrichment (6-mer frequency, TF over GST control)"
GTTGCT,"1.34 fold enrichment (6-mer frequency, TF over GST control)","1.26 fold enrichment (6-mer frequency, TF over GST control)","1.25 fold enrichment (6-mer frequency, TF over GST control)","1.3 fold enrichment (6-mer frequency, TF over GST control)","1.31 fold enrichment (6-mer frequency, TF over GST control)","1.35 fold enrichment (6-mer frequency, TF over GST control)","1.34 fold enrichment (6-mer frequency, TF over GST control)","1.28 fold enrichment (6-mer frequency, TF over GST control)","1.25 fold enrichment (6-mer frequency, TF over GST control)"
